Measurements reported in PubChem BioAssay AID588689 (Southern Research Specialized Biocontainment Screening …, 2011).
Screen size: about 340,000 compounds; about 1,000 (0.29%) were called active. Rule as the data show it: inconclusive = inhibition above about 29% without an active follow-up result; inactive = below that. The list is a sample of the results. Measured potencies and affinities stand elsewhere.

Each compound was assayed against Genome polyprotein (Dengue virus type 2 (strain 16681-PDK53)) (UniProt P29991) (assay: flavivirus cap methylation enzyme inhibition – biochemical, confirmation dose response, primary screen (AID 588689)). Conditions: Dengue-2 NS5 methyltransferase capping enzyme assay, at 25 µM, hits give high values.

| Compound | inhibition |
| --- | --- |
| O=C(c1ccccc1)c1ccccc1 | -1.45% (inactive) |
| O=C(c1ccccc1)c1ccccc1C(=O)c1ccccc1 | 1.31% (inactive) |
| Cc1ccc(CN2[C@@H]3c4ccccc4C[C@@H]3OCCS2(=O)=O)cc1 | -4.81% (inactive) |
| O=C(NCCc1ccccc1)c1cnc2ccccn2c1=O | 1.36% (inactive) |
| COc1cc(CCNC2=CC(=O)c3ncccc3C2=O)ccc1O | -6.94% (inactive) |
| O=C1c2ccccc2-c2cccnc21 | -0.66% (inactive) |
| COc1ccc(/C=C2/C(=O)N(c3cccc(F)c3)N=C2C)c(OC)c1 | 16.7% (inactive) |
| CCOC(=O)CC1=NN(c2ccccc2)C(=O)/C1=C\c1ccc(N(C)C)cc1 | 13.3% (inactive) |
| COC(=O)CC1=NN(c2ccc(OC)cc2)C(=O)/C1=C\c1ccc(Cl)cc1 | -4.74% (inactive) |
| COc1ccc(C2=NN(c3ccccc3)C(=O)/C2=C\c2ccc(O)c(OC)c2)cc1 | 8.85% (inactive) |
| O=C(CN1C(=O)c2ccccc2C1=O)OCC(=O)c1ccc(F)cc1 | 5.07% (inactive) |
| COc1cc(C(=O)NCC(c2ccco2)N2CCOCC2)cc(OC)c1OC (stereo not given) | -3.67% (inactive) |
| CCOc1ccc(CCN2C(=S)N([C@@H](CC(C)C)CN3CCCC3CN3C(=S)NC[C@@H]3CC(C)C)C[C@@H]2Cc2ccccc2)cc1 (stereo not given in full) | 0.65% (inactive) |
| O=C(c1ccc(NC(=S)Nc2ccc(Cl)c(Cl)c2)cc1)N1CCCC1 | -10.3% (inactive) |
| Cc1ccc(S(=O)(=O)CC(=O)c2cc3cccc(C)c3oc2=O)cc1 | 5.44% (inactive) |
| COc1cccc2cc(C(=O)CS(=O)(=O)c3ccc(C)cc3)c(=O)oc12 | 10.9% (inactive) |
| COCCCNC(=O)/C=C/c1c(Cl)cccc1Cl | -0.74% (inactive) |
| CCOc1ccc(C2C(C(=O)c3ccc(C)o3)=C(O)C(=O)N2c2cc(C)on2)cc1OC (stereo not given) | 4.09% (inactive) |
| Cc1cc(N2C(=O)C(O)=C(C(=O)c3ccco3)C2c2cccc(Cl)c2)no1 (stereo not given) | -4.65% (inactive) |
| COc1cccc(C2C(C(=O)c3ccc(C)o3)=C(O)C(=O)N2c2cc(C)on2)c1 (stereo not given) | -1.77% (inactive) |
| Cc1cc(N2C(=O)C(O)=C(C(=O)c3ccco3)C2c2cccc(O)c2)no1 (stereo not given) | -4.44% (inactive) |
| Cc1cc(N2C(=O)C(O)=C(C(=O)c3ccc(C)o3)C2c2cccc(Cl)c2)no1 (stereo not given) | 10.9% (inactive) |
| COC(=O)c1ccc(C2C(C(=O)c3ccc(C)o3)=C(O)C(=O)N2c2cc(C)on2)cc1 (stereo not given) | -3.53% (inactive) |
| O=C(NCN1CCN(c2ccccn2)CC1)c1cnccn1 | -4.12% (inactive) |
| O=C(Nc1cccc([N+](=O)[O-])c1)c1cc(S(=O)(=O)Nc2ccccn2)ccc1Cl | 0.65% (inactive) |
